# Source: PubChem BioAssay (NCI)
# Where “and” joins values, the source holds several entries; their conditions need not be identical. Equal values may be shown once. Compounds without any hit were thinned out: in the full panel of roughly 83,000, 20% have a hit.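 96-well plates, one dose, 48 hours. Percent growth reported; active if below 10.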 A number with no mark means an inactive call.
# Tested on: MOLT-4 leukemia
# Test: NCI-60 one-dose screen, 48 h (100 = growth as untreated, 0 = no growth, -100 = all killed)
# Conditions: 10 µM
# Protocol: Growth inhibition of the MOLT-4 human tumor cell line is measured as a screen for anti-cancer activity. Cells are grown in 96 well plates and exposed to the test compound for 48 hours. Compounds are tested at a single concentration, which is 10^-5 M for most compounds. The reported endpoint is percent growth (GI% or GIPRCNT), where numbers from 0 - 100% represent growth inhibition, and numbers from -100% - 0 represent cell death. For example, a value of 40 represents 60% growth inhibition. A value of 0 means no net growth occurred over the course of the experiment. A value of -40 indicates 40% of cells at the beginning of the experiment died by the end of the experiment. A value of -100 means all cells are dead at the end of the experiment.
# NCI-60 Human Tumor Cell Lines Screen was performed using the standard one-dose NCI protocol, which is described in more detail at https://dtp.cancer.gov/discovery_development/nci-60/default.htm.
# Compounds with GIPRCNT values below 10 were considered active. Activity score was based on GIPRCNT using the following formula: […]
# Score is 0 for GIPRCNT values of 100 or above, 50 for GIPRCNT values of 0, and 100 for GIPRCNT values of -100.
row,Structure (SMILES),growth
1,O=c1ccn2c(n1)OC1CC2OC1COC(c1ccccc1)(c1ccccc1)c1ccccc1 (stereo not given),104%
2,S=c1nc[nH]c2nc[nH]c12,10.6%
3,CS/C(=C\c1ccc(C(=O)c2ccc(C)cc2)n1C)S(C)=O (stereo not given),93.9%

# Same assay, conditions: 10 µM unless noted
row,Structure (SMILES),growth
1,Cc1cnc(N)s1,103%
2,Nc1ccc(O)c(C(=O)O)c1,97.8% and 104% and 105%
3,CC(=O)c1cc2ccccc2o1,99.7%
4,Nc1c(Cl)cc2c(c1Br)C(=O)c1ccccc1C2=O,87.8%
5,COc1ccc(CCO)cc1,60.7%
6,C/C(=C\c1ccccc1)C(O)C(=O)c1nc2ccc([N+](=O)[O-])cc2[nH]c1=O (stereo not given),91%
7,Nc1ccc(Cl)c(S(=O)(=O)O)c1,109%
8,CC(C)(C)OC(=O)NCCc1ccc(N)cc1,92.8%
9,CC(=O)Nc1cscc1NC(C)=O,111%
10,COc1ccc(C(=O)C(O)c2ccc(OC)cc2)cc1 (stereo not given),107% and 100%
11,Cc1c(Cl)cc(Cl)c(N)c1Cl,110%
12,CN(C)CC(CN(C)C)C(O)c1ccccc1 (stereo not given),106%
13,N#CC(=S)Nc1ccc(Cl)c(Cl)c1,15.8%
14,Nc1ccc2ccc(NS(=O)(=O)N3CCCCC3)cc2c1,18%
15,OCCCc1ccccc1,111%
16,Cn1c(N)c(N=O)c(=O)n(C)c1=O,93.9% and 117%
17,CCn1c2ccc(N(C)C)cc2c2cc(N(C)C)ccc21,96.9%

row,Structure (SMILES),growth
1,COc1ccc(/C=N/Nc2nc3ccccc3s2)cc1,85.8%
2,O=C1C(=O)c2ccccc2C(O)=C1CC=C(Cl)Cl,20.5% and 23.4%
3,CC(CN(C)C)CN1c2ccccc2Sc2ccccc21 (stereo not given),75.7% and 100% and 76.7%
4,CCN(CC)CCNC(=O)c1ccc(NCN2C(=O)NC(c3ccccc3)(c3ccccc3)C2=O)cc1,102% and 108%
5,O=[N+]([O-])c1cccc2ccc(N/N=C/c3ccccc3O)nc12,16.6% and 57%
6,CC(=O)/C(N=Nc1ccc(S(=O)(=O)c2ccc(N=N/C(C(C)=O)=C(/C)O)cc2)cc1)=C(\C)O,100%
7,CCOC(=O)c1ccc(C(=N)N)cc1,109%
8,CCCC(=O)Oc1ccc2ccccc2c1,92.3%
9,CC(O)CCNC(c1ccccc1)C(O)c1ccccc1 (stereo not given),102%
10,CC(C)(C)C1CCC(=NO)CC1 (stereo not given),123%
11,CCC(=O)Oc1ccc(OCc2ccccc2)cc1,74.4% and 75.2%
12,COC1C(OC(N)=O)C(O)C(Oc2ccc3c(O)c(NC(=O)c4ccc(O)c(CC=C(C)C)c4)c(=O)oc3c2C)OC1(C)C (stereo not given),75.4% and 93.5%
13,O=C(NC(=O)c1ccc(F)c(Cl)c1)NC1CC1,94.2% and 75.6%
14,CCN(CC)C(=S)SCCO,96.6%
15,O=C(O)Cc1cc(=O)[nH]n(-c2ccccc2)c1=O,88.3%
16,COC(=O)c1nc(=S)[nH]c(C(=O)OC)c1C(=O)c1ccc(OC)cc1,107%
17,Nc1nc(N)c2cc(S(=O)(=O)c3ccccc3)ccc2n1,32.8% and 49.8%

# Same assay, conditions: 50 µM
row,Structure (SMILES),growth
1,S=c1nc[nH]c2nc[nH]c12,13.3%

# Same assay, conditions: 100 µM
row,Structure (SMILES),growth
1,O=c1ccn2c(n1)OC1CC2OC1COC(c1ccccc1)(c1ccccc1)c1ccccc1 (stereo not given),74.4%
2,CS/C(=C\c1ccc(C(=O)c2ccc(C)cc2)n1C)S(C)=O (stereo not given),66.8%
